# Assay outcomes from PubChem.
# PKA kinase inh – blocks human protein kinase A activity. P17612. PKA Kemptide phosphorylation, Kinase-Glo ATP luminescence. inhibition, % at 6 µM. 65,000 tested, 0.1% active;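 active = inhibition above the screen-wide mean inhibition plus 3 SD, cut at about 21% in these data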
# D1 allo mod – D1 dopamine receptor (human) allosteric modulation. P21728. HEK293 D1, CRE-luciferase, dopamine EC30 potentiation; actives deviate in either direction. B-score at 10 µM. 58,000 tested, 5.9% active. AID 641;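 active = luminescence count or its row- and column-corrected plate score outside the 99.7% band of the plate's sample wells, on either side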
# ROCK2 inh – inhibitors of human Rho kinase 2. inhibition, % at 6 µM. AID 604. purified ROCK2, Kinase-Glo ATP depletion luminescence. 60,000 tested, 0.35% active;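 active = inhibition above the screen-wide mean inhibition plus 3 SD, cut at about 18% in these data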
# DAT uptake mod – human DAT dopamine uptake with cocaine, either direction | Q01959 | LLC-PK1 hDAT cells, [14C]-dopamine uptake with cocaine IC80; actives deviate in either direction | B-score at 10 µM | 110,000 tested, 1.3% active;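 active = Z score or B-score, a plate-position-corrected score, falls beyond the plate's 99.7% confidence bounds, in either direction; inactive = both scores lie inside the 99.7% bounds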
# Target sequence (Q01959 whole entry, looked up): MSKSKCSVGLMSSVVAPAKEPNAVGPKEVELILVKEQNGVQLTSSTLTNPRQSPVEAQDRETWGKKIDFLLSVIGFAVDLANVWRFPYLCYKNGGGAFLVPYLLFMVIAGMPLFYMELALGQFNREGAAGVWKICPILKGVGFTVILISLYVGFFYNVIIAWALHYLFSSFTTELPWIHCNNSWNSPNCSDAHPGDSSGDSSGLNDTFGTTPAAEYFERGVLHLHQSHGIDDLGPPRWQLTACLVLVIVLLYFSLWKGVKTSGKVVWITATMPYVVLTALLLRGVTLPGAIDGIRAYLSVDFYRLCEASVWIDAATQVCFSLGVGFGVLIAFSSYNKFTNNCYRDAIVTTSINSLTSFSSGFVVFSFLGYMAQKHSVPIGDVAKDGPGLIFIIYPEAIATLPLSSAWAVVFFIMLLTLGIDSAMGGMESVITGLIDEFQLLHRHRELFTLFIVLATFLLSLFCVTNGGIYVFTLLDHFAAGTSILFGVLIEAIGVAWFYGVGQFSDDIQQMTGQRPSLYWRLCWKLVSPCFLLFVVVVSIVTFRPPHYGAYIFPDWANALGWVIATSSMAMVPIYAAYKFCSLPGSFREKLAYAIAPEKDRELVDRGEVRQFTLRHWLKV
# D1 PAM confirm – D1 receptor (human) allosteric modulation, confirmed; HEK293 D1 CRE-luciferase, dopamine EC30 potentiation; hits give high values; shares compounds with D1 allo mod; 2,200 tested, 88% active; luminescence at 10 µM;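 active = luminescence in either of two replicates above the same-plate mean plus 3 SD of the low-dose dopamine control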
# D1 no dopamine – D1 (human) signaling in absence of dopamine; shares compounds with D1 allo mod; HEK293 D1 CRE-luciferase, luminescence, no dopamine; hits give high values; luminescence at 10 µM; 1,900 tested, 0.8% active; in the data active = luminescence above about 3900
# Isoprot counter – alters isoproterenol CRE-luciferase response in HEK293 cells; AID 647; HEK293 D1 CRE-luciferase, isoproterenol EC30 counter-screen; calls only at 10 µM; shares compounds with D1 allo mod; 2,200 tested, 63% active;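 active = luminescence in either replicate above plate mean of wells with a partly effective reference agonist dose plus 3 SD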;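 note: isoproterenol raises cAMP through native beta-adrenoceptor Gs so signal bypasses D1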
# Hits are given with their value; i = inactive; nt = not tested or not shown; + = active, no number. This excerpt belongs to a sample that is enriched for hits.
SMILES,PKA kinase inh,D1 allo mod,ROCK2 inh,DAT uptake mod,D1 PAM confirm,D1 no dopamine,Isoprot counter
CCc1nc(NCC2CCCO2)c2oc3ccccc3c2n1 (stereo not given),i,6.05,i,i,12724,nt,+
Cn1c(NC(=O)c2cccc(C(F)(F)F)c2)cc(=O)n(C)c1=O,i,7,i,i,17760,i,+
CCOc1ccc(Nc2oc(-c3cccc(Cl)c3)nc2C#N)cc1,nt,nt,nt,i,nt,nt,nt
O=C(Nc1ccc(CN2CCOCC2)cc1)c1ccccc1F,nt,nt,nt,i,nt,nt,nt
COc1ccc(OC)c(C2C=C(c3ccc(C)c(C)c3)Nc3nnnn32)c1 (stereo not given),i,3.9,i,i,6516,i,i
O=C(C1CCC1)N1CCc2cc(S(=O)(=O)N3CCN(c4ccccn4)CC3)ccc21,i,6.1,i,i,10104,nt,+
NC(=O)C1(N2CCCCC2)CCN(c2ccc3nnc(-c4ccccc4)n3n2)CC1,i,11,i,i,18940,nt,+
COc1cccc(N2CCN(Cc3nc(N)nc(N4CCCc5ccccc54)n3)CC2)c1,i,4.9,i,i,11368,i,+
O=C(NCc1cccs1)c1ccccc1C(=O)NCc1cccs1,i,i,i,i,nt,nt,nt
N[C@@H](CO)c1nnc([C@H](CC(=O)O)NC(=O)C2CCNCC2)o1,nt,nt,nt,i,nt,nt,nt
Cc1ccccc1Cn1c(=O)n(CCCC(=O)NCc2ccco2)c(=O)c2ccccc21,i,5.5,i,i,11052,i,+
CC(=Nc1ccccc1C)C1=C(O)CSC1=O,nt,nt,nt,i,nt,nt,nt
CCOC(=O)NCCc1ccc(OC)cc1,i,3.75,i,i,8468,i,i
Clc1cccc(Cl)c1-c1nnc2ccc(N3CCOCC3)nn12,i,i,i,i,nt,nt,nt
CCOC(=O)Cn1c2ccccc2c2nc3ccccc3nc21,i,4.8,i,i,14192,i,i
COc1ccc(-c2nc(-c3cccc(C)c3)[nH]c(=O)c2C#N)cc1,nt,nt,nt,i,nt,nt,nt
COc1ccc(CCNC(=O)C2CC3Cn4c(nc5ccccc54)C3N2c2ccccc2)cc1 (stereo not given),nt,nt,nt,i,nt,nt,nt
CCN1C(=O)c2cccc3c(S(=O)(=O)Nc4ccncc4)ccc1c23,nt,nt,nt,i,nt,nt,nt
CC1CCN(S(=O)(=O)c2ccc(NC(=O)Cc3cccs3)cc2)CC1,nt,nt,nt,i,nt,nt,nt
CCN(CC)c1ncccc1C(=O)NCc1cccs1,i,7.6,i,i,13524,i,+
Nc1nc(-c2cccs2)c(NC(=O)c2ccccc2)s1,i,6,i,i,14100,i,+
COc1cccc(C2=CC(c3cc(OC)ccc3OC)n3nnnc3N2)c1 (stereo not given),i,4.1,i,nt,8488,nt,+
COc1cccc(C2C=C(c3ccc(OC)cc3OC)Nc3nnnn32)c1 (stereo not given),i,i,i,i,nt,nt,nt
Cn1c(=O)[nH]c(=O)c2c1nc(N1CCCC1)n2CCCSc1nc2ccccc2o1,i,5.3,nt,i,17352,i,+
CCOC(=O)Cn1c(C)cc(=O)c2ccccc21,nt,nt,nt,i,nt,nt,nt
SMILES,PKA kinase inh,D1 allo mod,ROCK2 inh,DAT uptake mod,D1 PAM confirm,D1 no dopamine,Isoprot counter
COC(=O)C1=C(C(=O)OC)[C@@H]2N(C)c3ccc(OC)cc3[C@@]23C[C@@H](C(=O)OC)N(C(=O)NC2CCCCC2)C3=N1,nt,nt,nt,i,nt,nt,nt
Nc1nc(N)nc(-c2ccccc2O)n1,nt,nt,nt,i,nt,nt,nt
COc1ccc(-c2nnc3c4ccccc4c(C)nn23)cc1,nt,nt,nt,i,nt,nt,nt
Cc1ccc(C2CC(=O)Nc3cc4c(cc32)OCCO4)s1 (stereo not given),i,i,i,i,nt,nt,nt
Cc1ccc(C)c(NC(=O)CNS(=O)(=O)c2ccccc2)c1,i,i,i,i,nt,nt,nt
CCOc1ccc(OCc2ccc(C(=O)N3CCCC3)o2)cc1,i,i,i,i,nt,nt,nt
COCCOc1cc(-n2ccnc2SC)c(Cl)cc1Cl,nt,nt,nt,i,nt,nt,nt
O=C(OCCN1C(=O)c2ccccc2C1=O)c1cc(S(=O)(=O)N2CCOCC2)ccc1F,i,12,i,i,9428,i,+
CCCCCn1c(NCc2ccco2)nc2ccccc21,i,6.3,i,i,12176,i,i
Cc1ccc2c(c1)c1nc3ccccc3nc1n2CCN1CCOCC1,i,7.7,i,i,21896,i,+
O=C(CN1CCN(c2ccccn2)CC1)Nc1ccc(Cl)c(C(F)(F)F)c1,i,5.5,i,i,i,i,i
O=C(O)c1ccc(COc2ccc(CO)cc2Cl)cc1,i,i,i,i,nt,nt,nt
CCOC(=O)N1CCN(S(=O)(=O)c2ccc3c(c2)CCN3C(=O)C2CCC2)CC1,i,3.3,i,i,7472,i,i
COc1ccc(-c2cc(C(=O)N(C)Cc3ccccc3)no2)cc1OC,i,17,i,i,18128,nt,+
CN(C)c1oc(-c2ccccc2Cl)nc1C#N,i,3.44,i,nt,6136,i,i
Cc1cccc(N2C(=O)CC(N3CCC(c4nc5ccccc5[nH]4)CC3)C2=O)c1 (stereo not given),nt,nt,nt,i,nt,nt,nt
COc1cccc(/C=N/n2c(SC)nnc2-c2ccccc2)c1OC,i,6,i,i,8100,i,+
O=C(CSc1ccc2nnc(-c3ccncc3)n2n1)Nc1ccccc1F,i,i,i,i,nt,nt,nt
CC(=O)Nc1sc(C)c(C)c1C(=O)OC1CCOC1=O (stereo not given),i,nt,i,i,nt,nt,nt
CCNc1nc(C)nc2c1oc1ccccc12,i,9.33,nt,i,16376,nt,+
CCOC(=O)C1=C(C)NC(C)=C(C(=O)OCC)C1C(=O)OCC(=O)c1ccc2c(c1)OCCO2,i,10,i,i,7616,i,+
O=C(c1ccco1)N1CCN(S(=O)(=O)c2ccc3c(c2)CCN3C(=O)C2CCC2)CC1,i,2.6,i,i,11588,i,+
Cc1ccc(NC2c3ncccc3C(=O)N2C2CCCCC2)cc1C (stereo not given),i,4.08,i,i,10752,i,+
C=CCn1c(=O)c2c(C)c(C)sc2n2c(Nc3ccc(OC)cc3)nnc12,i,3.3,i,i,10192,i,i
CCN(CC)C(NC(=O)c1ccccc1)C(=O)c1ccccc1 (stereo not given),i,i,i,i,nt,nt,nt
SMILES,PKA kinase inh,D1 allo mod,ROCK2 inh,DAT uptake mod,D1 PAM confirm,D1 no dopamine,Isoprot counter
NC(=O)c1cc2ccc(O)cc2oc1=Nc1ccccc1,i,5.12,i,i,i,i,i
COC(=O)C(C)Sc1nc2c(c(=O)[nH]c(=O)n2C)n1CCCc1ccccc1 (stereo not given),i,4.7,i,i,8864,i,+
COc1ccc(CSc2nnnn2Cc2ccccc2)cc1OC,i,3.6,i,i,15068,i,+
O=C(COc1ccc(Br)cc1)N1CCC(c2ccccc2)C1 (stereo not given),nt,nt,nt,i,nt,nt,nt
CC(C)(C)C1CCc2onc(C(=O)Nc3cccc(O)c3)c2C1 (stereo not given),nt,nt,nt,i,nt,nt,nt
COc1ccc(-c2nc(C#N)c(N3CCOCC3)o2)cc1OC,i,3.2,i,i,11200,i,+
